Assay outcomes (PubChem BioAssay)
A selection: hits, their analogues and other compounds. The true share with any hit is near 6.8%.
HCV NS3h FP = HCV NS3 helicase inhibitors, primary screen, biochemical, fluorescence polarization, ChemBridge library; NS3h Cy5-dT15 DNA binding; Hepatitis C virus NS3 helicase; inhibition, % at 100 µM; hit rate 1.6% among 16,000; AID 687043, 2013;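 active = inhibition above the average over every tested compound plus 3 SD, cut at about 40% in these data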
Cy5 interf NS3h = Cy5 fluorescence quenchers or enhancers, artefact control for HCV NS3 helicase inhibitor project, biochemical, ChemBridge library, Cy5 readout. Cy5-dT15 DNA with NS3h, fluorescence interference; actives lie on both sides; signal over control mean, under 1 quenches. fluorescence interference ratio at 100 µM. hit rate 6% among 16,000. AID 720488, 2013;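 active = compound fluorescence over control fluorescence at most 0.8, a quencher, or at least a set upper limit, an enhancer; inactive = ratio between 0.8 and the set upper limit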
Of the large screens only hits and unclear results are named; the others gave an inactive call.

NC(=O)c1cc2nc(-c3cccs3)cc(C(F)(F)F)n2n1	Cy5 interf NS3h 0.657
O=C(Nc1ccccc1)Nc1nnc(-c2ccccc2)s1	none
CCOC(=O)C1=C(C)N=c2s/c(=C\c3ccc([N+](=O)[O-])o3)c(=O)n2C1c1ccccc1Cl (centres undefined)	Cy5 interf NS3h 0.712
CCCC1C(c2ccccc2)NC(c2ccccc2)C(C)C1(O)CCC (centres undefined)	none
CCN(CC)c1ccc(/C=N\N2C(=O)c3ccccc3C2=O)cc1	Cy5 interf NS3h 1.22
Cc1ccc(NC(=O)c2ccco2)cc1NC(=O)c1ccccc1	Cy5 interf NS3h 0.78
Cc1cc(Cl)ccc1OCC(=O)Nc1ccc(Cl)cn1	none
NC(=O)NC(Cc1c[nH]c2ccccc12)C(=O)O (centres undefined)	none
CCCOc1ccc(C(=O)N2CCN(c3ccc([N+](=O)[O-])cc3)CC2)cc1	none
O=C(Nc1ccc2c(c1)OCO2)c1cc2n(n1)C(C(F)(F)F)CC(c1ccc(Cl)c(Cl)c1)N2 (centres undefined)	none
O=C(Nc1ccccc1C(=O)N1CCOCC1)c1ccc([N+](=O)[O-])cc1	none
COc1c(Cl)cc(C(=O)Nc2cc(Cl)cc(Cl)c2)cc1Cl	none
O=C(O)CCC(=O)Nc1ccc(S(=O)(=O)N2CCCCCC2)cc1	none
O=C(Nc1ccccc1C(F)(F)F)c1cnn2c(C(F)(F)F)cc(-c3ccccc3)nc12	none
O=C(/C=C/c1ccc2c(c1)OCO2)Nc1ccc(F)c(F)c1	none
Cc1ccc(NC(=O)c2cccc3ccccc23)c([N+](=O)[O-])c1	none
COc1ccc(/C=C/C(=O)N(C(C)C)C(C)C)cc1Br	none
Cc1ccc(C(=O)Oc2ccc(NS(=O)(=O)c3cc(C)ccc3C)cc2)cc1	none
CCOc1ccc(NC(=O)/C(=C/c2ccccc2)c2ccccc2)cc1	Cy5 interf NS3h 0.67
CS(=O)(=O)N1CCN(Cc2ccccc2[N+](=O)[O-])CC1	Cy5 interf NS3h 0.723
CN=C(NOCc1ccccc1)c1nonc1N	none
CCOC(=O)C1=C(C)N=c2s/c(=C\c3ccc([N+](=O)[O-])o3)c(=O)n2C1c1ccc(C)cc1 (centres undefined)	Cy5 interf NS3h 0.752
Cc1ccc(SCCNC(=O)CN(c2cccc(Cl)c2)S(=O)(=O)c2ccccc2)cc1	none
CCOC(=O)c1sc(NC(=O)c2ccc(Cl)cc2Cl)nc1C	Cy5 interf NS3h 0.636
Cc1ccc[n+](CC(=O)c2ccc(-c3ccccc3)cc2)c1	none
Cc1ccc(N=C(NO)c2ccc(Cl)cc2Cl)cc1	Cy5 interf NS3h 0.68
Cc1ccccc1N1C(=O)c2ccc(C(=O)O)cc2C1=O	none
O=C1NC(=O)N(c2ccc(I)cc2)C(=O)/C1=C\C=C\c1ccco1	Cy5 interf NS3h 0.766
CCn1c2ccccc2c2cc(C3C(C(=O)OC)=C(C)NC4=C3C(=O)CCC4)ccc21 (centres undefined)	none
O=C(C[n+]1ccc(C(=O)NCc2ccccc2)cc1)c1ccc(-c2ccccc2)cc1	Cy5 interf NS3h 0.763
COc1ccc2nc(SCC(=O)NCc3ccccc3)[nH]c2c1	none
O=C(Nc1ccc(S(=O)(=O)NC(=O)C2CCCCC2)cc1)c1cccc(Br)c1	Cy5 interf NS3h 0.587
COc1cccc2cc(-c3csc(Nc4ccccc4C)n3)c(=O)oc12	none
O=C(COc1ccccc1)C(=C(O)c1ccccc1)c1nc2ccccc2[nH]1	Cy5 interf NS3h 1.4
Nc1cc[n+](CC(=O)c2ccccc2)cc1	Cy5 interf NS3h 0.773
COC(=O)c1cc(C(=O)Nc2nc3ccccc3s2)cc([N+](=O)[O-])c1	Cy5 interf NS3h 0.53
Cc1ccc(OCC(=O)Nc2ccc(F)c([N+](=O)[O-])c2)c(C)c1	none
N#Cc1c(-c2cc(Br)cs2)c2c(=O)[nH]c(=O)[nH]c2[nH]c1=O	Cy5 interf NS3h 1.2
Cc1ccc(CN2CCN(/N=C\c3ccc(C(F)(F)F)cc3)CC2)cc1	none
COc1cc(/C=N/n2nnnc2N)ccc1OCc1ccc(F)cc1	Cy5 interf NS3h 0.767
O=C(c1nn2c(c1Br)NC(c1cccs1)CC2C(F)(F)F)N1CCCc2ccccc21 (centres undefined)	Cy5 interf NS3h 0.7
CS(=O)(=O)N(CC(=O)Nc1ccc(Oc2ccccc2)cc1)c1ccccc1Cl	none
COc1ccc(N(CC(=O)N2CCOCC2)S(=O)(=O)c2ccc(C)cc2)cc1	none
CCn1c2ccccc2c2cc(/C=N\Nc3ccc([N+](=O)[O-])cc3)ccc21	none
Cc1cc(C)n(S(=O)(=O)c2ccc3c(c2)C(=O)c2cc(S(=O)(=O)n4nc(C)cc4C)ccc2-3)n1	Cy5 interf NS3h 0.64
O=[N+]([O-])c1cccc(-c2noc(COc3ccc4ccccc4c3)n2)c1	none
CCOc1cc(C=O)cc(I)c1OCc1ccccc1Cl	Cy5 interf NS3h 0.64
CC1(C)CC(=O)C2=C(C1)c1c(ccc3ccccc13)NC2c1ccccc1F (centres undefined)	Cy5 interf NS3h 0.747
Cc1ccc(-n2nc3ccc(NC(=O)c4ccco4)cc3n2)cc1	Cy5 interf NS3h 0.68
CCN(CC)CCCNC(=O)c1ccc(Cl)cc1	Cy5 interf NS3h 0.67
CCCc1ccc(OCC(=O)N/N=C/c2cc(OC)ccc2O)cc1	none
N/C(=N/OC(=O)c1ccccc1F)c1ccc([N+](=O)[O-])cc1	Cy5 interf NS3h 0.78
Cc1ccccc1C(=O)Nc1cccc(Cl)c1	none
Cc1ccc(-c2cc(NC(=O)c3ccc(F)cc3)n[nH]2)cc1	none
COc1ccccc1NC(=O)/C(=C/c1ccccc1)c1ccccc1	none
O=[N+]([O-])c1ccc(N2CCN(S(=O)(=O)c3ccccc3)CC2)cc1Sc1cccc2cccnc12	none
Cc1ccc(S(=O)(=O)N2CCN(Cc3ccccc3[N+](=O)[O-])CC2)cc1	none
CCOC(=O)CCc1c(C)nc2c(C)c(-c3ccccc3)[nH]n2c1=O	Cy5 interf NS3h 1.21
COc1ccc(CNS(=O)(=O)c2ccc(C)cc2)cc1	none
C/C(CCc1ccc2c(c1)OCO2)=N/N=C1/NC(=O)CC(C(=O)NCCc2ccc(S(N)(=O)=O)cc2)S1 (centres undefined)	none
CNc1nc(Nc2ccccc2C(=O)c2ccccc2)nc(OC(C(F)(F)F)C(F)(F)F)n1	none
Cc1ccc(N=Cc2ccc([N+](=O)[O-])s2)c(C)c1	Cy5 interf NS3h 0.8
CC1=CC(C)(C)N(C(=O)Nc2ccc(F)cc2)c2ccc(C)cc21	none
O=C(Nc1nc2ccccc2s1)c1ccc(-c2ccccc2)cc1	Cy5 interf NS3h 0.53
O=C(c1ccc(Cl)cc1)N1CCN(c2ccc([N+](=O)[O-])c(Sc3cccc4cccnc34)c2)CC1	none
O=C1OC(c2ccc(Cl)cc2)=C/C1=C/c1cc2c(cc1[N+](=O)[O-])OCO2	none
CCOc1ccc(-c2nnc(NC(=O)Nc3ccccc3)s2)cc1	Cy5 interf NS3h 0.74
Cc1cc(Cl)ccc1OCC(=O)Nc1ccc(Br)cn1	Cy5 interf NS3h 0.763
CCc1ccc(NC(=O)c2ccc(Cl)cc2Cl)cc1	none
O=C1c2ccc3c4c(ccc(c24)C(=O)N1Cc1ccco1)CC3	none
O=C1OC(c2sc3ccccc3c2Cl)=N/C1=C/c1ccc(F)cc1	none
COc1cc(C=O)cc(Br)c1OCc1ccccc1Cl	none
CCOC(=O)c1ccc(NC(=O)CN(c2ccc(OCC)cc2)S(=O)(=O)c2ccc(SC)cc2)cc1	none
CCN(CC)c1ccc(/C=N/NC(N)=O)cc1	none
CN(C1=NC(=O)/C(=C\C(Cl)=C\c2ccc([N+](=O)[O-])cc2)S1)c1ccc(O)cc1	Cy5 interf NS3h 0.405
C=CCNC(=O)c1cccc(OCc2ccccc2)c1	none
Cc1ccc(S(=O)(=O)NCCOc2ccccc2)cc1[N+](=O)[O-]	none
CC(Oc1ccc(Cl)cc1Cl)C(=O)NCCN(C)C (centres undefined)	Cy5 interf NS3h 0.715
O=C(O)CCCC(=O)Nc1ccccc1	none
COc1ccc(/C(C)=N/N=C2/NC(=O)C(Cc3ccc(C)cc3)S2)cc1 (centres undefined)	none
O=C(O/N=C\c1ccc([N+](=O)[O-])cc1)c1cccs1	Cy5 interf NS3h 0.75
